54 compounds from PubChem BioAssay AID651597 (National Center for Advancing Translational Sciences (NCATS), 2012) can be followed below.

The campaign covered roughly 1,100 compounds. About 390 (35%) were called active. About 30% were inconclusive and are not listed. The call rests on the fitted dose curve; in most records, active means well fitted inhibition curve with a large enough effect; inconclusive means small, poorly fitted or top-dose-only effect; inactive means flat fitted curve, though single readings scatter. The list shows a part of the results.
Potency means the concentration at half of the fitted maximal effect.

For this assay, the target named is Luciferin 4-monooxygenase (Photinus pyralis) (UniProt P08659). Description: qHTS of Nrf2 Activators: Hit Validation in Secondary FLuc Assay. Further: nearly all actives have a fitted effect of over 65% in size. As to conditions: firefly luciferase inhibition counter-screen, luminescence; series mostly up to 57.5 µM. From the text:
Many diseases have some form of oxidative stress injury and ties to inflammation, causing a host of problems for the patient. The antioxidant response element (ARE) plays an important role in alleviating the harmful effects of oxidative stress. The antioxidant response element (ARE) is a transcriptional regulatory element involved in the activation of genes coding for a number of antioxidant proteins and detoxifying enzymes. These enzymes work in concert to protect tissues from oxidative insults and chemical toxicities in human hepatocytes and immune cells. The protective effects of ARE activation are primarily triggered through Nrf2 (NF-E2-related factor) binding to and activating AREs. It is known that Nrf2 controls the production of over 250 antioxidant and detoxification proteins (Hu et al., 2006), thereby protecting tissues by increasing cellular antioxidant content and suppressing inflammatory signaling pathways. The transcription factor Nrf2 is a central link between oxidative chemicals, such as phenolic antioxidants and electrophilic compounds, and the activation of ARE. Nrf2 levels are constitutively low as a consequence of its interaction with Keap1, which targets its degradation (Zipper and Mulcahy, 2002). Electrophiles react with key cysteine residues in Keap1, releasing Nrf2 and allowing its translocation to the nucleus. Once within the nucleus, Nrf2 complexes with coactivators such as p300, and binds to the AREs to induce gene transcription of cytoprotective enzymes, resulting in the prevention of toxicity. Activation of Nrf2 protects tissues by increasing cellular antioxidant content and suppressing inflammatory signaling pathways. Identifying novel and potent Nrf2 activators by using the AREc32 cell line to detect ARE activation by small molecules will lead to the identification and development of probes to study protective pathways in multiple tissues. These specific probes are essential to study the ARE pathway, and eventually to determine whether this pathway does activate genes that could protect against a host of diseases, including cardiovascular diseases, obesity, diabetes, Alzheimer's, and Parkinson's disease.
This project's aim is to identify novel and potent Nrf2 activators by using the AREc32 cell line to detect ARE activation by small molecules, which will lead to the identification and development of probes to study the ARE pathway. In this counter assay, we aim to identify false positive as identified from this primary assay using an FLuc assay with an inhibiting read-out.
NIH Chemical Genomics Center [NCGC]
NIH Molecular Libraries Probe Centers Network [MLPCN]
Assay Submitter (PI): Curtis Klaassen, University of Kansas Medical Center
Assess whether an activator in the primary assay potentially causes such activation by inhibitor-induced stabilization of the firefly luciferase reporter enzyme by determining whether it inhibits firefly luciferase in the presence of Km concentrations of its substrates (ATP and D-luciferin).
A general note: In qHTS, concentration-response curves come from the screen itself.
On to `Cn1c(=O)c2nc(NCc3ccccc3)sc2n(C)c1=O`, for which the Potency result was “inactive”.

Take `CCC(CC)c1nnc(NC(=O)/C=C/c2ccco2)s1`: the Potency result was “inactive”.

Regarding `N/C(=N\OC(=O)c1cc(Cl)ccc1Cl)c1ccncc1`, the Potency was 15.1 µM (active).

As to `Cc1cc(=O)oc2c(C(=O)/C=C/c3ccccc3)c(O)ccc12`, the Potency entry is “inactive”.

For `Cc1cc(=O)oc2cc(NC(=O)c3ccccc3Cl)ccc12`, the Potency was 5.36 µM (active).

On to `CCNc1ccc(-c2nc(-c3ccco3)no2)cc1[N+](=O)[O-]`, for which the Potency is 0.19 µM (active).

With `Cc1cc(C)n(S(=O)(=O)/C=C/c2ccccc2)n1`, the Potency entry was “inactive”.

Regarding `c1ccc(-c2cnc(-c3ccccc3)nn2)cc1`, the Potency was 0.301 µM (active).

Consider `CC1(C)CC[C@]2(C(=O)n3ccnc3)CC[C@]3(C)[C@H](C(=O)C=C4[C@@]5(C)C=C(C#N)C(=O)C(C)(C)[C@@H]5CC[C@]43C)[C@@H]2C1`, for which the Potency was 0.478 µM (active).

As for `O=C1S/C(=C\C=C\c2ccco2)C(=O)N1c1ccc(O)cc1`, the Potency was 9.53 µM (active).

Turning to `Cc1cccc(CC2S/C(=N/N=C/c3ccco3)NC2=O)c1` (centres undefined), the Potency result is “inactive”.

`Cn1c(/N=C(\N)c2ccccc2)nc2ccccc21`: the Potency was 1.35 µM (active).

Consider `CCOc1ccccc1NS(=O)(=O)c1c(C(=O)OC)sc2cccc(F)c12`, for which the Potency entry was “inactive”.

Regarding `COC(=O)c1sccc1NC(=O)c1cccc(Cl)c1`, the Potency result was “inactive”.

In the case of `CC1CCN(CC2C(=O)O[C@@H]3C[C@@]4(C)CCC[C@H](C)C4=C[C@H]23)CC(C)(C)C1` (some centres undefined), the Potency entry was “inactive”.

`Oc1ccccc1-c1csc(-c2ccccc2)n1`: the Potency was 1.69 µM (active).

On to `O=C(COC(=O)/C=C/c1ccco1)Nc1ccc(F)cc1Cl`, for which the Potency entry is “inactive”.

On to `O=[N+]([O-])c1cccc(C=NN=Cc2ccccc2O)c1`, for which the Potency was 0.601 µM (active).

Take `COc1ccccc1C=Cc1ccnc2ccccc12`: the Potency is 5.36 µM (active).

On to `COc1ccc(Cl)cc1NC(=O)CCS(=O)(=O)c1cccc2nonc12`, for which the Potency result was “inactive”.

Consider `COc1ccc(Cl)cc1NC(=O)CSc1c2c(nc3ccccc13)CCC2`, for which the Potency entry is “inactive”.

For the compound `COC(=O)c1ccc2nc(-c3cccc(Cl)c3)c(Cc3ccccc3OC)n2c1`, the Potency was 15.1 µM (active).

For `O=C(N/N=C/c1ccc(Br)s1)c1cccs1`, the Potency is 6.75 µM (active).

For the compound `Fc1cc(F)c2nc(Nc3nc4cc5c(cc4s3)OCO5)sc2c1`, the Potency was 5.36 µM (active).

For `O=[N+]([O-])c1cccc(-c2nnc(-c3ccccc3)o2)c1`, the Potency is 2.39 µM (active).

As for `COc1ccc(N=Nc2ccc(O)c3ncccc23)cc1`, the Potency was 9.53 µM (active).

For the compound `CC(/C=C/c1ccco1)=N\NC(=O)CNc1ccc2ccccc2c1`, the Potency is 15.1 µM (active).

Regarding `O=C(Nc1ccccc1C(=O)N/N=C/c1ccco1)c1ccc(F)cc1`, the Potency is 4.78 µM (active).

Take `Cc1ccc(C(=O)Nc2nc(-c3ccco3)c(-c3ccco3)s2)o1`: the Potency was 7.57 µM (active).

`O=C(NC(=S)Nc1ccc(Cl)cn1)c1cccs1`: the Potency is 0.151 µM (active).

Consider `CNc1ccc(Br)cc(C(=O)/C=C/c2ccc(Cl)cc2Cl)c1=O`, for which the Potency is 4.78 µM (active).

Consider `Cc1ccccc1CS(=O)(=O)c1cnc2ccccc2n1`, for which the Potency entry is “inactive”.

For the compound `COc1ccc(NC(=O)c2cc(-c3ccco3)on2)c(OC)c1`, the Potency result was “inactive”.

In the case of `COc1cc(C=C(c2nc3ccccc3s2)c2nc3ccccc3s2)ccc1O`, the Potency is 12 µM (active).

Turning to `O=C(COc1cccnc1[N+](=O)[O-])Nc1cccc2ccccc12`, the Potency result was “inactive”.

Take `COc1ccc(Cc2c(-c3ccccc3)nc3c4ccccc4ccn23)c(C)c1`: the Potency is 3.01 µM (active).

Regarding `CSc1nc2sc3c(c2c(=O)n1C)CCC(C)C3` (centres undefined), the Potency is 6.01 µM (active).

With `c1ccc(N2CC3CCc4ccccc4C3=N2)cc1` (centres undefined), the Potency is 3.01 µM (active).

On to `CCCNc1ccc(-c2nc(-c3ccco3)no2)cc1[N+](=O)[O-]`, for which the Potency is 0.169 µM (active).

With `O=C(Nc1ccccn1)c1csc2c1CCCC2`, the Potency was 3.01 µM (active).

As to `Cc1ccc(-n2nc3c([n+]2[O-])CCc2c-3no[n+]2[O-])cc1`, the Potency result is “inactive”.

Turning to `Nc1c(C(=O)c2ccc(Br)s2)oc2ccccc12`, the Potency was 2.69 µM (active).

Turning to `N#CC1=C(N)Oc2c(ccc3ccccc23)C1c1ccsc1` (centres undefined), the Potency is 16.9 µM (active).

With `N#Cc1sc2nc(-c3ccccc3)cc(C(F)(F)F)c2c1N`, the Potency result was “inactive”.

For `CC(OC(=O)/C=C/c1ccc2ccccc2n1)C(=O)Nc1ccc(S(N)(=O)=O)cc1` (centres undefined), the Potency result was “inactive”.

For `O=[N+]([O-])c1ccccc1N/N=C/c1c[nH]c2ccccc12`, the Potency was 0.601 µM (active).

For the compound `Fc1cccc(Nc2nc3ccccc3n3cnnc23)c1`, the Potency result is “inactive”.

Consider `COc1ccc(Nc2nc(C)nc3sc4c(c23)CCC4)cc1O`, for which the Potency result is “inactive”.

As for `Cc1nn2c(-c3ccccc3)nnc2c2ccccc12`, the Potency was 10.7 µM (active).

For `O=C1CC(C(=O)Nc2ccc(Cl)c(Cl)c2)S/C(=N\N=C\c2ccco2)N1` (centres undefined), the Potency result was “inactive”.

Consider `O=C(c1ccc([N+](=O)[O-])o1)N1CCN(c2nc3c(Cl)cccc3s2)CC1`, for which the Potency entry is “inactive”.

Regarding `Cc1ccc2nc(/C(C#N)=C\c3ccc([N+](=O)[O-])o3)[nH]c2c1`, the Potency was 8.49 µM (active).

Consider `CCc1nn2c(-c3ccco3)ccnc2c1-c1ccccc1`, for which the Potency result is “inactive”.

Consider `Cc1ccc(Cc2c(-c3ccco3)nc3c(C)cc(Br)cn23)cc1`, for which the Potency is 5.36 µM (active).
